# Measurements reported in PubChem BioAssay AID504332 (National Center for Advancing Translational Sciences (NCATS), 2011).
# Screen size: about 350,000 compounds; about 31,000 (8.9%) were called active. Where a call stands in place of a potency, no number is given. Not shown: some 15% with an inconclusive outcome. The sample holds actives, similar compounds and a random draw of the others, so the mix is not that of the screen. Calls follow the shape of the dose curve; as a rule, active = well fitted inhibition curve with a large enough effect; inconclusive = small, poorly fitted or top-dose-only effect; inactive = no such curve, though single readings can be large or run the other way.
# Target: Histone-lysine N-methyltransferase EHMT2 (Homo sapiens) (UniProt Q96KQ7)
# Test: qHTS Assay for Inhibitors of Histone Lysine Methyltransferase G9a; also: nearly all actives have a fitted effect of over 75% in size
# Settings: G9a H3K9 monomethylation, AlphaScreen, 2 h; series mostly up to 59 µM
# Method in brief: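 Chemiluminescent proximity detection of H3K9 monomethylation, read after 10 min bead incubation in the dark. Reaction: 20 nM G9a, 500 nM biotin-H3K9 peptide, 20 uM SAM cofactor, 2 h, room temperature, following 15 min enzyme-compound preincubation.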
# Potency is read from the fitted curve at half-maximal effect.
# Sequence of Histone-lysine N-methyltransferase EHMT2 (Homo sapiens) (Q96KQ7 913-1193 limits assumed): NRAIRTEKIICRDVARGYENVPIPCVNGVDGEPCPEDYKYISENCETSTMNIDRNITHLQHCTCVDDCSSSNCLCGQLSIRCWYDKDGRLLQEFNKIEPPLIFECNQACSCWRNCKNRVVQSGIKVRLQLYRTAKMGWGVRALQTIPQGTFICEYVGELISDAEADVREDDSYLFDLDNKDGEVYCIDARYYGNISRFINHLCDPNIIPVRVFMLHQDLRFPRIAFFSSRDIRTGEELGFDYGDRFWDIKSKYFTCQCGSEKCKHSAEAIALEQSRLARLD
Structure (SMILES),Potency,"activity, negative = inhibition"
CC(=O)Nc1ccc(OCC(=O)NCc2ccc(C)cc2)cc1,inactive,
Cc1cc(NC(=O)CSc2nc3cc(Cl)ccc3c(=O)n2Cc2ccco2)no1,inactive,
CCCCN(CC)CCCNC(=O)Cn1ncc2c([nH]c3ccc(C)cc32)c1=O,inactive,
COC(=O)c1cc(NC(=O)CCc2c(C)nc3c4c(C)cc(C)nc4nn3c2C)cc(C(=O)OC)c1,inactive,
O=C(NCCC1=CCCCC1)c1ccc(-n2cncn2)cc1,,3.99% [at 12.7 µM] (inactive)
C/C(Cc1ccccc1)=N\NC(=O)CNC(=O)c1cccc(Br)c1,inactive,
COc1ccc(OC)c2[nH]c(=O)c(CCNC(=O)C(C)(C)C)cc12,inactive,
CCN(CC)CCCNC(=O)c1cc(-c2cccc(Cl)c2)on1,inactive,
CCC1=NN2C(=N)/C(=C/c3cc(C)n(-c4ccccc4)c3C)C(=O)N=C2S1,inactive,
CCC(CC)c1nnc(NC(=O)C2CCN(C(=O)c3ccco3)CC2)s1,3.98 µM (active),
O=C(/C=C\NCC(=O)c1ccccc1)c1ccccc1,6.31 µM (active),
O=c1c2ccccc2c(-c2ccc(F)cc2)nn1-c1ccc(C(F)(F)F)cc1,inactive,
Cc1ccc2nc(-c3ccc(NC(=O)CN(C)S(=O)(=O)c4ccccc4)cc3)sc2c1,inactive,
Cc1ccc(S(=O)(=O)n2cccc2CO)cc1,,0.915% [at 2.33 µM] (inactive)
Cn1c(CC(=O)Nc2ccc(F)cc2)nnc1SCC(=O)NC1CCCCC1,inactive,
O=C(CSC(=S)N1CCOCC1)c1cc(Br)cc(Br)c1O,79.4 µM (active),
COc1ccc(-c2cc(C(=O)NCc3cc(OC)c(OC)c(OC)c3)[nH]n2)cc1,inactive,
COc1ccc2[nH]c(=O)c(-c3noc(-c4ccc(F)cc4)n3)cc2c1,,-36.9% [at 12.7 µM] (inactive)
O=C(Nc1cc(Cl)cc(Cl)c1)c1ccc2c(c1)N(Cc1cccc(Cl)c1)C(=O)c1ccccc1S2=O (stereo unspecified),inactive,
O=C(CC1C(=O)NCCN1Cc1ccc(-c2ccccc2)cc1)NCC1CCOCC1 (stereo unspecified),inactive,
O=c1cnnc(Nc2ccccc2)[nH]1,inactive,
Cc1cc(NC(=O)c2ccc(-c3ccc(Cl)cc3)o2)cc(-c2nc3ncccc3o2)c1O,inactive,
COc1ccc(/C=C/C(=O)Nc2ccc3c(c2)OCCO3)cc1OC,inactive,
CCn1cc(C(=O)N2CC=C(c3ccccc3)CC2)c(=O)c2ccc(C)nc21,79.4 µM (active),

Structure (SMILES),Potency,"activity, negative = inhibition"
CCN(CC)CCN(C(=O)c1cc(Cl)sc1Cl)c1nc2cc3c(cc2s1)OCO3,50.1 µM (active),
Cc1ccc(/C=C/C(=O)OCC(=O)NCc2ccc(Cl)cc2)o1,,-2.38% [at 2.33 µM] (inactive)
O=S(=O)(c1ccc(NC(=S)NN=C(C2CC2)C2CC2)cc1)N1CCOCC1,1.78 µM (active),
O=C(C(=O)N1CCc2ccccc2C1)N1CCc2ccccc2C1,inactive,
Cc1ccc(Nc2nc(N)nc(CN3CCN(Cc4ccccc4)CC3)n2)cc1Cl,50.1 µM (active),
COc1ccc2oc(C(=O)OCC(=O)N(CC(C)C)c3c(N)n(Cc4ccccc4)c(=O)[nH]c3=O)c(C)c2c1,39.8 µM (active),
FC(F)(F)c1cc(Nc2nc3ccccc3c3nncn23)ccc1Cl,inactive,
Cc1nn(C(=O)c2ccoc2C)c(N)c1-c1ccccc1,31.6 µM (active),
COc1ccc(C(=O)/C=C/c2ccc(OC3CSC3)cc2)cc1,inactive,
Cc1ccc(CCNC(=O)c2ccc3c(c2)N(Cc2cc(C)ccc2C)C(=O)c2ccccc2S3=O)cc1 (stereo unspecified),inactive,
COc1ccc(NC(=O)C2=CC(c3ccc(OC)c(OC)c3)=NS(=O)(=O)N2C)cc1,inactive,
Cc1ccc(S(=O)(=O)NCCC(=O)NC2CCN(Cc3ccccc3)CC2)cc1,inactive,
O=C(CN1CCN(c2ccccc2F)CC1)c1ccc2c(c1)OCO2,20 µM (active),
CCOc1cc(/C=N/O)ccc1OCc1ccccc1F,inactive,
Cn1cc(/C=C/c2nc3ccccc3c(=O)n2-c2cccc([N+](=O)[O-])c2)c2ccccc21,inactive,
COc1cc2ccccc2cc1C(=O)N1CCOCC1,inactive,
O=C(CCC(=O)N1CC2CCCN2c2ccccc21)NCc1ccccc1Cl (stereo unspecified),inactive,
O=C(CSc1nc(=O)[nH]c2c1CCCC2)Nc1cc(C(F)(F)F)ccc1Cl,inactive,
COc1ccc(NC(=O)CSc2ncnc3[nH]ncc23)cc1,inactive,
Cc1ccc2c(c1)N(CC(=O)NCCc1ccc(Cl)cc1)C(=O)c1cccnc1O2,inactive,
Nn1c(SCC(=O)NC2CCCC2)nnc1-c1ccccc1F,50.1 µM (active),
CCOc1ccc2nc(N3CCC(C(=O)Nc4cc(C)ccc4C)CC3)sc2c1,inactive,
Cc1ccc(C(=O)Nc2ccccc2F)cc1S(=O)(=O)N1CCOCC1,inactive,
CN(C(=O)C1CCN(c2ncnc3c2nc2n3CCCCC2)CC1)C1CCCCC1,inactive,

Structure (SMILES),Potency,"activity, negative = inhibition"
CCOC(=O)C1CCN(C(=O)/C=C/c2cc(OC)c(OC)c(OC)c2)CC1,inactive,
COc1cccc(CNC(=O)C2CC(=O)N(C3CCCCCCC3)C2)c1 (stereo unspecified),inactive,
O=C(O)c1ccc(N/N=C/c2ccc3ncccc3c2)cc1,10 µM (active),
CN1CCN(c2ccc(NC(=O)c3cc(Cl)c4c(c3)OCCO4)cc2)CC1,50.1 µM (active),
Cc1ccc(Cl)cc1NC(=O)C(C)n1nnc2sc(-c3ccccc3)cc2c1=O (stereo unspecified),1.12 µM (active),
CC(C)(C)N1C(=O)[C@H]2[C@@H](c3ccc(Br)cc3)N3C(=O)N(c4cccc(Cl)c4)C(=O)[C@@]3(C)[C@H]2C1=O,,-8.49% [at 2.33 µM] (inactive)
CCNC(=S)Nc1ccc(OC(F)(F)F)cc1,,13.3% [at 102 µM] (inactive)
COc1ccc(C2NC(=S)NC3=C2CCc2ccccc23)cc1OC (stereo unspecified),0.631 µM (active),
Cc1nc([N+](=O)[O-])cn1CC(=O)Nc1ccc2c(c1)OCO2,inactive,
Cc1c2cnn(-c3ccccc3)c(=O)c2c(C)n1C(C)C(=O)Nc1ccc(Br)cc1F (stereo unspecified),inactive,
COC(=O)C1CCN(C(=O)c2ccc3oc(Cc4ccc(Cl)cc4)nc3c2)CC1,,25.1% [at 102 µM] (inactive)
CN(Cc1ccccc1)S(=O)(=O)c1ccc(F)c(C(=O)Nc2cccc(Cl)c2Cl)c1,inactive,
O=C(Nc1ccccc1F)c1ccc(S(=O)(=O)N2CCCCCC2)cc1,,62.1% [at 12.7 µM] (inactive)
COc1ccc(CCNC(=O)c2ccc3c(c2)nc(C)n3-c2ccc(Br)cc2)cc1OC,inactive,
COc1cc(OC)c(C(=O)Nc2ccc(N(C)C)cc2)cc1OC,4.47 µM (active),
COc1cc2ccccc2cc1C(=O)Nc1ccc(NC(=O)c2cccs2)cc1,inactive,
O=C(COc1ccccc1)Nc1ccc(C(=O)N2CCCC2)cc1,inactive,
CCOc1ccc(CNC(=O)c2cc(=O)[nH]c3ccc(S(=O)(=O)N4CCCCC4)cc23)cc1,inactive,
Cc1c(C(=O)OCC(=O)N2CCCC2=O)oc2ccccc12,inactive,
CCc1c(C)sc(NC(=O)/C=C/c2ccc3c(c2)OCO3)c1C(=O)OC,inactive,
C[N+](C)(C)CCNC(=O)c1c(O)c2c([nH]c1=O)CCCC2,10 µM (active),
C/C(=N\NC(=O)c1nc(C)cc(C)n1)c1ccccc1,inactive,
CN(C)S(=O)(=O)c1ccc(NC(=O)COC(=O)Cn2[nH]c(=O)c3ccccc3c2=O)cc1,inactive,
COc1ccc(CNC(=O)C(c2ccc(O)cc2)N(Cc2ccco2)C(=O)c2snc(C(N)=O)c2N)cc1 (stereo unspecified),inactive,

Structure (SMILES),Potency,"activity, negative = inhibition"
Cc1ccc(S(=O)(=O)N2CCN(C(=O)CSc3cc(C)ccc3C)CC2)c(C)c1,inactive,
O=C(COc1ccc(/C=N/NS(=O)(=O)c2ccccc2)cc1)NCCc1ccccc1,,-4.68% [at 2.33 µM] (inactive)
C=CCOc1ccc(C(=O)Nc2ccccc2C(=O)N2CCCC2)cc1,inactive,
Cc1ccc(NC(=O)C2CC2c2ccccc2)cc1 (stereo unspecified),,18.3% [at 2.33 µM] (inactive)
Cc1cccc(C)c1NC(=O)COC(=O)c1ccccc1O,inactive,
Cc1cc(S(=O)(=O)N2CCOCC2)ccc1OCC(=O)Nc1cccc(C(F)(F)F)c1,inactive,
O=C(Nc1nnc(-c2ccccc2F)s1)c1ccccc1F,,-8.05% [at 102 µM] (inactive)
COc1ccc(-c2noc(CCC(=O)N(C)c3ccccc3C)n2)cc1,inactive,
CCN1CCN(c2nc(Nc3cc(OC)ccc3OC)nc(Nc3cc(OC)ccc3OC)n2)CC1,inactive,
O=C(Nc1cccc(Cl)c1N1CCOCC1)c1ccc2c(c1)OCCO2,inactive,
Cc1ccc(C2=NN(C(=O)CSc3nc(N)cc(N)n3)C(c3ccco3)C2)cc1 (stereo unspecified),50.1 µM (active),
Cc1ccc(C(C)C)cc1OCC(=O)Nc1ccccc1N1CCCC1,79.4 µM (active),
CC(CC(=O)N1CCN(c2ccccc2)CC1)S(=O)(=O)c1ccc2c(c1)NC(=O)CS2 (stereo unspecified),inactive,
Cc1cccc(C)c1Nc1nnc(SCC(=O)Nc2sccc2C#N)s1,inactive,
CNC(=S)NNC(=O)c1sccc1OCc1ccccc1,50.1 µM (active),
O=C(COC(=O)c1ncc(Cl)c(Cl)c1Cl)NCc1ccccc1,inactive,
COc1ccc(CC(=O)Nc2sc(Cc3ccccc3)c(C)c2C(N)=O)cc1,,-34.6% [at 102 µM] (inactive)
Nc1c(Cl)cc(-c2csc(N3CCCC3c3nc4cc(Cl)c(Cl)cc4n3CCOCCO)n2)cc1Cl (stereo unspecified),,23.4% [at 102 µM] (inactive)
O=C(NCc1ccccc1)c1cc(-c2cccc(Cl)c2)on1,inactive,
COc1ccc(S(=O)(=O)NCc2ccc(C(=O)N(C)Cc3ccco3)cc2)cc1,inactive,
COc1ccccc1-c1sc2ccccc2c1-c1ccc(C(C)=O)cc1,inactive,
O=C(CCn1c(=S)[nH]c2cc3c(cc2c1=O)OCO3)NCc1ccc(Cl)cc1,inactive,
O=C1C(=O)N(CCN2CCOCC2)C(c2ccccn2)/C1=C(/O)c1ccc(Cl)cc1 (stereo unspecified),7.94 µM (active),
COc1ccc(S(=O)(=O)N2CCCCC2)cc1NC(=O)COc1ccccc1,,-9.48% [at 2.33 µM] (inactive)
